ATXN viability: Viability Counterscreen for Primary qHTS for Inhibitors of ATXN expression; S2 cells (HEK-293 line with an ATXN2-luciferase reporter) viability, CellTiter-Fluor protease fluorescence, 24 h; Potency, µM (series often up to 56.7 µM), usual class: cytotoxic; 400,000 tested, 0.49% active; AID 651635, 2014; also: nearly all actives have a fitted effect of over 40% in size
HepG2 tox: qHTS for Inhibitors of TGF-b: Cytotox Counterscreen | HepG2 CAGA-GFP viability, ATP luminescence, 18 h | 410,000 tested, 0.76% active | Potency, µM (top dose mostly 46.1 µM), inactives show at the top dose activity change, negative = cytotoxicity, most hits filed as cytotoxic
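HepG2 CAGA-GFP cells (1000/well, DMEM with 1% FBS) received compound, then TGF-beta at 500 pg/mL final, and were incubated 18 hours at 37 degrees C. Viability was read by CellTiter-Glo luminescence. Media-only wells were set as complete cell-killing and DMSO as no toxicity.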
TGFb inhibitor: qHTS for Inhibitors of TGF-b. HepG2 CAGA-GFP TGF-b/SMAD3 reporter, GFP fluorescence, 18 h; TGF-beta stimulated, 500 pg/mL final. Potency, µM (series often up to 46.1 µM), without a hit: at the highest dose activity, negative = inhibition, actives largely listed as inhibitors. 410,000 tested, 1.2% active; also: % is scaled to controls: 0 for no effect and ±100 for the full control effect; nearly all actives have a fitted effect of over 65% in size
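HEPG2 CAGA-GFP reporter cells (1000/well, DMEM with 1% FBS) received compounds, then recombinant TGF-beta at 500 pg/mL final for 18 hours at 37 degrees C. Per-cell GFP summed per well was normalised to unstimulated and stimulated DMSO controls before curve fitting.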
Gal4-VP16 FLuc: VP16 counterscreen qHTS for inhibitors of ROR gamma transcriptional activity. Drosophila S2 Gal4-VP16 UAS-luciferase, luminescence, 20 h. Potency, µM (doses to about 53.6 µM), for the others: at the top dose activity, negative = inhibition, hits mostly inhibitors. 310,000 tested, 3.5% active. AID 2546, 2010;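 also: Gal4-VP16 expression switched on by copper sulfate through the metallothionein promoter; % is scaled to controls: 0 for no effect and ±100 for the full control effect; nearly all actives have a fitted effect of over 50% in size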
RORgamma inh: qHTS for inhibitors of ROR gamma transcriptional activity | Drosophila S2 Gal4-RORgamma UAS-luciferase reporter, 20 h | Potency, µM (highest dose often 53.6 µM), for inactives: at the top dose activity change, negative = inhibition, hits mostly inhibitors | 310,000 tested, 5.4% active | AID 2551, 2010; also: % is scaled to controls: 0 for no effect and ±100 for the full control effect; nearly all actives have a fitted effect of over 60% in size
Target sequence (P51450 whole entry, looked up, the tested form may be a part): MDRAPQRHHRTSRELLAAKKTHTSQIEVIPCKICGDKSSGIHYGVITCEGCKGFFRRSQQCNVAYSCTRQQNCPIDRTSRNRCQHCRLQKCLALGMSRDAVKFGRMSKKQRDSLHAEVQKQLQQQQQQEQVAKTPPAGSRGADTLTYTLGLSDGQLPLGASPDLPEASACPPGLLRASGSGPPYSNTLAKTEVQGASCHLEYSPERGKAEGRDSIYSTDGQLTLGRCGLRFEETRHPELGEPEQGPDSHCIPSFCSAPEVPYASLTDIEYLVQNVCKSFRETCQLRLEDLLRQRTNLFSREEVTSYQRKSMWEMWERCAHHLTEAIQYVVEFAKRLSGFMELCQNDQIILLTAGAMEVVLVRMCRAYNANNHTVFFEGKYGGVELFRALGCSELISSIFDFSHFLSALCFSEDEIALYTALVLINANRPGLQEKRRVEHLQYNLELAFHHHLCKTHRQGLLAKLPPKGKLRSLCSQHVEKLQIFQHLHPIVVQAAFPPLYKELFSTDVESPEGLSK
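Luminescence from a UAS-regulated Photinus luciferase reporter in stably transfected Drosophila Schneider cells is measured; decreased signal marks ROR gamma inhibition. Fusion expression is induced by 700 uM copper sulfate for 20 hr.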
ATXN2 expr inh: Primary qHTS for Inhibitors of ATXN expression | HEK-293 ATXN2-luciferase reporter, luminescence, 24 h | Potency, µM (doses to about 57 µM), for inactives: at the top dose activity change, negative = inhibition, actives largely listed as inhibitors | 360,000 tested, 0.72% active; also: % is scaled to controls: 0 for no effect and ±100 for the full control effect; nearly all actives have a fitted effect of over 55% in size
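qHTS (up to 57 uM final) was run with 24 h compound exposure of reporter cells at 37 °C. Each well was multiplexed: SteadyGlo luminescence measured ATXN2-luciferase expression after a fluorogenic Gly-Phe-AFC viability readout (25 uM final).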
An asterisk follows results filed as active; i = inactive; ? = inconclusive; . = not tested or not shown; ! = not active in a repeat; [ ] = another dose, or the depositor's remark. Compounds with a hit are over-represented: about 6.3% of the library has one in this group of screens. Calls follow the shape of the dose curve; as a rule, active = well fitted curve in the direction sought with a large enough effect; inconclusive = small, poorly fitted or top-dose-only effect, or another doubt; inactive = no such curve, though single readings can be large; an effect the other way counts as inactive or inconclusive. Potency is read from the fitted curve at half-maximal effect.

SMILES	ATXN viability	HepG2 tox	TGFb inhibitor	Gal4-VP16 FLuc	RORgamma inh	ATXN2 expr inh
Cc1csc2nc(-c3cccc(NC(=O)c4c(F)cccc4F)c3)cn12	i	-40%	9%	.	.	3%
Cc1ccc(C)c(C(=O)CSc2nnnn2C(C)C)c1	i	-14%	-2%	-3%[0.365 µM]	22%	21%
Brc1ccc2nc(C3CCCCC3)c(Cc3ccccc3)n2c1	?	-17%	?	.	.	-4%
Cc1nn(Cc2ccc(C(=O)Nc3ccc(C(=O)OC(C)C)cc3)o2)c(C)c1Cl	i	-39%	?	7%	1.6µM*	-15%
Cc1nc2c(-c3ccccc3)cnn2c(N)c1-c1ccccc1	i	0%	7%	?	0.79µM*	54%
Cc1c(Cl)cccc1NC(=S)NC1CCN(Cc2ccccc2)CC1	i	-23%	?	-95%	10µM*	-16%
CCN(C(=O)COC(=O)c1cccc(S(=O)(=O)N(C)C)c1)c1c(N)n(Cc2ccccc2)c(=O)[nH]c1=O	.	-40%	-3%	.	.	.
O=C1c2[nH]nc(-c3ccccc3O)c2C(c2ccc(F)cc2)N1Cc1ccco1 (configuration not stated)	?	-52%	?	-5%	34%	-1%
COc1cc(OC)cc(C2=Cc3ccccc3C(CC(C)=O)N2c2ccc(C#CC3(N)CCCCC3)cc2)c1 (configuration not stated)	28µM*	.	.	.	.	?
CS(=O)(=O)c1ccc(C(=O)OCC(=O)N2CCN(CCC3CCCCC3)CC2)cc1[N+](=O)[O-]	?	3.2µM*	4µM*	.	.	3.5µM*
O=C(CSCc1ccccc1Br)NNC(=S)NCc1ccco1	i	-19%	-24%	10µM*	?	-5%
O=C(CNS(=O)(=O)c1ccc(Br)s1)NCC1COc2ccccc2O1 (configuration not stated)	i	-35%	-22%	13µM*	-17%	-25%
CSc1ccc(/C=N/n2c(Cc3ccc(Br)cc3)n[nH]c2=S)cc1	i	-9%	?	-1%	?	-10%[11.3 µM]
O=[N+]([O-])c1ccc2nc(CO)[nH]c2c1	.	-22%	-15%	.	.	.
CC1CC(C)CN(C(=S)Nc2ccc(SC(F)F)cc2)C1 (configuration not stated)	i	-20%	-27%	11µM*	5µM*	-2%
COc1ccc(OC)c(S(=O)(=O)NCCS(=O)(=O)N2CCN(c3ccccc3)CC2)c1	i	-2%	?	6%	?	-15%
Oc1ccc(/C=C/c2cc(O)cc(O)c2)cc1	?	-20%	4%	14µM*!	2µM*	44%
O=c1c2c3c(sc2n2c(=S)[nH]nc2n1-c1ccccc1)CCC3	i	-24%	6%	6%	0%	-22%
COc1ccc(CNc2ccnc(-c3cccnc3)n2)c(OC)c1	.	.	.	-15%	?	.
Cc1nn(-c2ccccn2)c2c1C(c1c(F)cccc1Cl)C1=C(N2)c2ccccc2C1=O (configuration not stated)	.	.	.	7.9µM*	1.6µM*	.
O=C(NCc1ccco1)c1cc(C(=O)C2CCCCC2)c[nH]1	i	-1%	12%	14%	11%	3%
CC(C)=CCc1c2c(c3occ(-c4ccc(O)cc4)c(=O)c3c1O)C=CC(C)(C)O2	.	10µM*	7.9µM*	?	?	?
Cc1cccc(-n2nnnc2S(C)(=O)=O)c1	11µM*	6.3µM*	?	.	.	?
O=C1CCCc2ccccc2N1Cc1c(Cl)cccc1Cl	i	-9%	1%	?	1.8µM*	-7%
Cc1nc(-c2ccc(S(=O)(=O)NCc3ccccn3)s2)cs1	i	-19%	-17%	?	10µM*	.
SMILES	ATXN viability	HepG2 tox	TGFb inhibitor	Gal4-VP16 FLuc	RORgamma inh	ATXN2 expr inh
N#Cc1cc(Oc2cccc3cccnc23)c(-n2nnc3ccccc32)cc1C#N	i	-94%	6.3µM*	6.3µM*	?	?
Cc1[nH]n2c(=O)c3c(nc2c1-c1ccc(Cl)cc1)CCC3	i	-24%	-9%	?	2.2µM*	?
Nc1cc(S(=O)(=O)Nc2ccc(Cl)cc2)ccc1N1CCOCC1	i	-12%	?	16µM*	4%	-31%
c1ccc(OCCNc2ccn3nc(-c4ccc(OCCN5CCOCC5)cc4)cc3n2)cc1	?	-24%	?	.	.	?
CCOC(=O)c1c(C)nn(-c2ccc(NC(=O)c3cccs3)cc2)c1C	i	-19%	-12%	-11%	2%	28µM*
COC(=O)c1ccccc1NC(=S)NC(NC(=O)c1ccco1)C(Cl)(Cl)Cl (configuration not stated)	i	-1%	-13%	-89%	7.9µM*	-4%
CCn1nc(C)cc1C(=O)Sc1cccc(Br)c1	i	20µM*	?	?	?	-2%
CC(C)=CCC/C(C)=C/CNC(=O)C[C@H]1C[C@H](C(=O)N2CCOCC2)[C@@]2(C)c3[nH]c4cc(-c5ccco5)ccc4c3CCN2C1=O	.	-77%	13µM*	.	.	?
CCCCn1c(N)c(N(C(=O)CSc2nncn2-c2ccccc2C)C2CCCC2)c(=O)[nH]c1=O	i	9%	2%	.	.	2%
CC(C)NC(=O)COC(=O)CNC(=O)C1CCCCC1	.	6%	2%	.	.	.
C(=Nc1cnc2ccccc2c1)c1ccnc2ccccc12	.	5%	-2%	.	.	.
Cc1[nH]nc(N2CCCCCC2)c1[N+](=O)[O-]	i	-13%	-14%	7%	-4%	4%
COc1ccc(CCNC(c2ccc(F)cc2)c2nnc(-c3ccccc3Cl)o2)cc1OC (configuration not stated)	?	-20%	18µM*	.	.	-33%
N=c1c(-c2nc3ccccc3[nH]2)cc(C(=O)c2cccs2)nn1-c1ccccc1	i	3%	1%	?	-4%	2%
O=C1CCC[C@@H]2C[C@@]3(C[C@@H]4CCN1[C@H]24)Nc1ccccc1NC3=NC1CCCCC1	.	2%	?	.	.	.
O=C(Nc1cc(Br)ccc1O)C1CC(c2ccccc2Cl)=NO1 (configuration not stated)	i	-57%	16µM*	-19%	32%	5%
O=C1CCCCC(=O)[C@H](OC(=O)c2ccccc2)C[C@H](c2ccccc2)O1	i	.	.	.	.	8%
COc1ccc(C[C@H]2CN3C(=NC[C@H]3C)N2CCNC(=O)c2ccc(C)c(Br)c2)cc1	28µM*	-41%	?	3%	-26%	-18%
CN(C(=O)c1cc2n(n1)C(C(F)(F)F)CC(c1ccco1)N2)c1ccccc1 (configuration not stated)	i	4%	5%	21%	16%	-1%
Cn1nnnc1Sc1ncnc2scc(-c3cccc(F)c3)c12	?	-110%	10µM*	.	.	?
